# From PubChem BioAssay AID2355 (The Scripps Research Institute Molecular Screening Center, 2010)
# This is one part of the list. Values without a mark were called inactive. Calls of active or inactive are those of the source. Rule as the data show it: active = inhibition above about 16%; inactive = the rest.
# Biological target: Serine/threonine-protein phosphatase PP1-alpha catalytic subunit (Homo sapiens) (UniProt P62136)
# Assay: human PP1 catalytic activity blockade – biochemical, fluorescence, triplicate, counter-screen for PP5 inhibitor project (AID 2355)
# Details: PP1 enzyme, fluorescent phosphatase substrate; at 6.7 µM; stronger effect = higher value
# Chain of Serine/threonine-protein phosphatase PP1-alpha catalytic subunit (Homo sapiens) (P62136 whole entry, looked up): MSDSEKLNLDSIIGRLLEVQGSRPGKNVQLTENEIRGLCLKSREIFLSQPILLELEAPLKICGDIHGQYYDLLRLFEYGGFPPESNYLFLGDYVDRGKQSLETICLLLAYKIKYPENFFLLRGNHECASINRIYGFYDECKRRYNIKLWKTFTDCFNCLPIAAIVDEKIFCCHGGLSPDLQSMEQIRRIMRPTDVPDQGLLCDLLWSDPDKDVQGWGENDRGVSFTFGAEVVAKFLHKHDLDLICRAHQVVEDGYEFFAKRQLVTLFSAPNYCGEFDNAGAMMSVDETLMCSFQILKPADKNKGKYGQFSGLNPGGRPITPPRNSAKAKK
row,Compound,inhibition
1,CN(C)c1nc(N)nc(CSc2nnnn2-c2cccc3ccccc23)n1,-1.14%
2,COc1ccc(OC)c(C(=O)c2ccc(C(=O)O)cc2)c1,-5.81%
3,CNC(=S)NNC(=O)c1oc2nc(-c3ccccc3)cc(-c3ccco3)c2c1N,-1.11%
4,Cc1sc(NC(=O)C2C3CCC(O3)C2C(=O)O)c(C(=O)OC(C)C)c1-c1ccc(Cl)cc1 (stereo not drawn),9.97%
5,COCCN1C=C2C(=O)C(C)(OC(=O)C3CCCC3)C(=O)C=C2C=C1c1ccsc1 (stereo not drawn),16.6% (active)
6,CCN1CCN(CCNC(=O)c2ccc(/C=C3/Sc4ccccc4N(Cc4cccc(C)c4)C3=O)cc2)CC1,-16%
7,CCOC(=O)Nc1ccc2c(c1)N(C(=O)CN1CCN3CCCC3C1)c1ccccc1CC2 (stereo not drawn),-7%
8,O=c1ccc2c(-c3ccccc3S(=O)(=O)O)c3ccc(O)c(O)c3oc-2c1O,5.34%
9,O=C(O)c1n[nH]nc1-c1ccccc1,0.18%
10,O=[N+]([O-])c1cccc2ncccc12,-2.99%
11,CN(c1ccccc1)S(=O)(=O)c1ccc(NC(=O)COc2ccccc2)cc1,3.34%
12,Cc1nc(NC(CC(C)C)C(=O)O)c2nc(C)oc2n1 (stereo not drawn),-4.44%
13,COc1cc(/C=C2/SC(=S)N(Cc3ccccc3)C2=O)cc(OC)c1O,2.23%
14,C[C@@]12C(=O)N(c3cccc(Br)c3)C(=O)N1[C@H](c1ccc(Cl)cc1)[C@@H]1C(=O)N(C3CCCCC3)C(=O)[C@@H]12,6.16%
15,O=C(C1=C[C@H](c2ccc(C(F)(F)F)cc2)C[C@H](OCc2ccc(CO)cc2)O1)N1CCN(Cc2ccccc2)CC1,3.55%
16,Cc1nnc(SCc2nc3ccccc3nc2C)s1,-2.74%
17,N#Cc1c(N2CCCCC2)nc(N)c2c(N)nc(SCC(=O)O)cc12,3.99%
18,COc1cc(C(F)(F)F)c(C(=O)N(C)c2ccc(Cl)cc2)cn1,0.28%
